Compounds with a hit are over-represented: about 19% of the library has one in this group of screens.
KB-V1 cytotox: KB-V1 MDR subline cytotoxicity; KB-V1 MDR cells viability, CellTiter-Glo, 72 h; Potency, µM (titrated, usually from 46.1 µM), most hits filed as cytotoxic; 400,000 tested, 3.4% active; AID 1347076; further: nearly all actives have a fitted effect of over 60% in size
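KB-V1, DMEM (no phenol red) + 10% FBS; cpd pin-transferred, titration series; 72 h, 37 degrees C; CellTiter-Glo, luminescence. Data normalized, curve-fit.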
DT40 TDP1 CPT: growth inhibition of DT40 Tdp1-/-;hTDP1 cells with camptothecin (screen for TDP1 inhibitors). chicken DT40 Tdp1-/-;hTDP1 cells + 20 nM CPT, ATP luminescence, 48 h. Potency, µM (top dose mostly 46.2 µM), inactives show at the highest dose activity change, negative = growth inhibition, usual class: inhibitors. 420,000 tested, 12% active; further: nearly all actives have a fitted effect of over 55% in size
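Cell growth measured by CellTiter-Glo luminescence after a minimum 48 h, 37 C compound exposure with 20 nM CPT in Tdp1-knockout DT40 cells stably expressing hTDP1, seeded 400/well; qHTS titration format.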
TDP1 cell noCPT: qHTS for Inhibitors of human tyrosyl-DNA phosphodiesterase 1 (TDP1): qHTS in cells in absence of CPT; DT40 Tdp1-/- hTDP1 cells, no CPT, ATP luminescence, 48 h; Potency, µM (series often up to 46.2 µM), for inactives: at the highest dose activity change, negative = growth inhibition, hits mostly inhibitors; 420,000 tested, 15% active; AID 686978, 2013; further: nearly all actives have a fitted effect of over 55% in size
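A cellular qHTS used chicken DT40 cells lacking endogenous Tdp1 but carrying stably transfected human TDP1. Compounds were applied without camptothecin, and cell growth kinetics were judged by ATP-dependent luminescence after ≥48 hr.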
HT1080NT lethal: kills 2HG-producing HT-1080-NT fibrosarcoma cells; AID 686970; Potency, µM (doses to about 46.1 µM), without a hit: top-dose activity, negative = less viability, usual class: cytotoxic; 360,000 tested, 1.6% active; HT-1080-NT fibrosarcoma viability, CellTiter-Glo ATP luminescence, 48 h;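 further: NT is the 2HG producing partner of a matched IDH1 knockdown line; 0% = DMSO-treated cells and -100% = media-only wells without cells; nearly all actives have a fitted effect of over 55% in size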
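Compounds were tested in concentration-response format on HT-1080-NT cells for 48 hours at 37 degrees C. Cell viability came from CellTiter-Glo luminescence; curves were classified by r2, response magnitude and activity.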
HT1080 IDH1KD tx: HT-1080 IDH1 knockdown cell toxicity (counter line). HT-1080 IDH1 knockdown viability, ATP luminescence, 48 h. Potency, µM (series often up to 46.1 µM), without a hit: at the top dose activity, negative = toxicity, actives largely listed as cytotoxic. 360,000 tested, 2% active. AID 686971;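 further: 0% = DMSO wells and -100% = cell-free medium wells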
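% activity derives from luminescence (CellTiter-Glo), normalised to DMSO and no-cell wells. HT-1080-IDH1KD cells, 750/well, had 48 h compound exposure at 37 °C.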
KB-3-1 cytotox: kills parental KB-3-1 adenocarcinoma cells | Potency, µM (top dose mostly 46.1 µM), usual class: cytotoxic | 400,000 tested, 1.4% active | KB-3-1 viability, CellTiter-Glo ATP luminescence, 72 h; further: nearly all actives have a fitted effect of over 60% in size
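Screening of KB-3-1 cells (DMEM, 10% FBS, phenol-red free) ran from lowest to highest compound concentration; after 72 h at 37 °C viability was read luminescently and curves fitted.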
Numbers without * were called inactive; [ ] = another dose, or the depositor's remark. The call rests on the fitted dose curve; in most records, active means well fitted curve in the direction sought with a large enough effect; inconclusive means small, poorly fitted or top-dose-only effect, or another doubt; inactive means no such curve, though single readings can be large; an effect the other way counts as inactive or inconclusive. Unless noted, on the % scale 0 is the no-effect control and ±100 the full control effect; potency means the concentration at half of the fitted maximal effect.

For O=C1N[C@@H](Cc2ccccc2)COC(=O)[C@@H](Cc2ccc(F)cc2)CC/C=C/C[C@@H]1CC(=O)N(CCO)Cc1ccccc1 the results were KB-V1 cytotox inconclusive, DT40 TDP1 CPT inconclusive, TDP1 cell noCPT inconclusive, HT1080NT lethal -20%, HT1080 IDH1KD tx -10% and KB-3-1 cytotox inconclusive.
Screening CCOc1cc(N2CCOCC2)c(OCC)cc1NC(=O)COc1ccccc1[N+](=O)[O-] returned KB-V1 cytotox inactive, DT40 TDP1 CPT -10%, TDP1 cell noCPT inconclusive, HT1080NT lethal -3%, HT1080 IDH1KD tx -6% and KB-3-1 cytotox inactive.
`O=C(CCCOc1ccc(Cl)cc1Cl)Nc1ccc(O)cc1C(=O)O` gave KB-V1 cytotox inactive, DT40 TDP1 CPT 14%, TDP1 cell noCPT 0%, HT1080NT lethal 5%, HT1080 IDH1KD tx -9% and KB-3-1 cytotox inactive.
Screening Cc1ccc(-n2c(C)cc(C(=O)CN3CCOCC3)c2C)cc1 returned KB-V1 cytotox inactive, DT40 TDP1 CPT -18%, TDP1 cell noCPT -28%, HT1080NT lethal -14%, HT1080 IDH1KD tx -2% and KB-3-1 cytotox inactive.
CC(C)CNc1ncnc2c1ncn2[C@H]1CN(Cc2cccc3ccccc23)C[C@@H](CO)O1 was read as KB-V1 cytotox inconclusive, DT40 TDP1 CPT 18µM*, TDP1 cell noCPT inconclusive, HT1080NT lethal inconclusive, HT1080 IDH1KD tx inconclusive and KB-3-1 cytotox inactive.
`COc1ccc(-c2cc3nc(C)cc(N4CCN(C(=O)c5ccco5)CC4)n3n2)cc1` gave KB-V1 cytotox inactive, DT40 TDP1 CPT 21µM*, TDP1 cell noCPT 12µM*, HT1080NT lethal 6%, HT1080 IDH1KD tx 8% and KB-3-1 cytotox inactive.
For COc1ccc2c(c1)OC(C)CN(CCNC(=O)C1CCOC1)C2 (centres undefined) the results were DT40 TDP1 CPT 4%[9.04 µM] and TDP1 cell noCPT 14%.
Screening O=C(C[N+]12CCCc3cccc(c31)CCC2)c1ccc(Cl)c2ccccc12 returned KB-V1 cytotox inactive, DT40 TDP1 CPT -9%, TDP1 cell noCPT -2% and KB-3-1 cytotox inactive.
`COc1ccc([C@H]2CC(=O)C=C(c3ccccc3-c3ccccc3)C2)cc1` gave KB-V1 cytotox inconclusive, DT40 TDP1 CPT 23µM*, TDP1 cell noCPT 23µM*, HT1080NT lethal inconclusive, HT1080 IDH1KD tx inconclusive and KB-3-1 cytotox inconclusive.
`O=C(CN1CCN(C(=O)CCC(=O)N2CCC(c3ccccc3)=N2)CC1)Nc1cccc(F)c1` gave KB-V1 cytotox inconclusive, DT40 TDP1 CPT 16µM*, TDP1 cell noCPT 16µM*, HT1080NT lethal -11%, HT1080 IDH1KD tx -4% and KB-3-1 cytotox inactive.
For O=C(NCCCN1CCCC1)[C@H](CSCc1ccccc1)N1Cc2ccccc2C1=O the results were KB-V1 cytotox inactive, DT40 TDP1 CPT inconclusive, TDP1 cell noCPT 29µM*, HT1080NT lethal -4%, HT1080 IDH1KD tx inconclusive and KB-3-1 cytotox inactive.
Cc1sc2ncn(CC(=O)N3CCN(c4cccc(Cl)c4)CC3)c(=O)c2c1S(=O)(=O)N1CCN(c2ncccn2)CC1 was read as KB-V1 cytotox inconclusive, DT40 TDP1 CPT -19%, TDP1 cell noCPT -26% and KB-3-1 cytotox inactive.
Cc1ccc(CSc2ccc3nnc(CCNS(=O)(=O)c4ccc(C)cc4)n3n2)cc1 was read as KB-V1 cytotox inactive, DT40 TDP1 CPT 16µM*, TDP1 cell noCPT inconclusive and KB-3-1 cytotox inactive.
CCCC(=O)N1CCN(c2ccc(NC(=S)NC(=O)CC)cc2)CC1 was read as KB-V1 cytotox 23µM*, DT40 TDP1 CPT -19%, TDP1 cell noCPT -11%, HT1080NT lethal 22%, HT1080 IDH1KD tx 2% and KB-3-1 cytotox inactive.
For N#Cc1nc(-c2ccc(OCc3ccccc3Cl)cc2)oc1N1CCC(C(N)=O)CC1 the results were KB-V1 cytotox inconclusive, DT40 TDP1 CPT -4%, TDP1 cell noCPT -29% and KB-3-1 cytotox inactive.
`O=C(CN1CCC(C(=O)c2ccc(Cl)cc2)CC1)Nc1ccc2c(c1)OCCO2` gave KB-V1 cytotox 9.2µM*, DT40 TDP1 CPT inconclusive, TDP1 cell noCPT inconclusive, HT1080NT lethal inconclusive, HT1080 IDH1KD tx inconclusive and KB-3-1 cytotox inconclusive.
O=C(O)CCC(=O)Nc1sc2c(c1C(=O)Nc1ccccc1)CCCCC2 was read as KB-V1 cytotox inactive, DT40 TDP1 CPT -23%, TDP1 cell noCPT -3%, HT1080NT lethal 21µM*, HT1080 IDH1KD tx inconclusive and KB-3-1 cytotox inconclusive.
For COc1ccc(OCC(=O)OCc2cc(=O)n3cc(C)sc3n2)cc1 the results were KB-V1 cytotox inactive, DT40 TDP1 CPT -15%, TDP1 cell noCPT -12% and KB-3-1 cytotox inactive.
For CCS(=O)(=O)Nc1cc(C(=O)N2CCCN(C=O)CC2)c2c(c1)nc(-c1ccccc1)n2C the results were DT40 TDP1 CPT 4% and TDP1 cell noCPT -4%.
Screening CN1CCN(S(=O)(=O)c2cccc(C(=O)Nc3sc4c(c3-c3nc5ccccc5[nH]3)CCCC4)c2)CC1 returned KB-V1 cytotox inactive, DT40 TDP1 CPT 15µM*, TDP1 cell noCPT 13µM*, HT1080NT lethal -20%, HT1080 IDH1KD tx -22% and KB-3-1 cytotox inactive.
Cc1cccc(NC(=O)Cn2nc(-c3ccccc3)c3cnc4ccccc4c32)c1 was read as KB-V1 cytotox inactive, DT40 TDP1 CPT 16µM*, TDP1 cell noCPT -45% and KB-3-1 cytotox inactive.
`CC(C)NC(=O)C1CCN(C(=O)c2cnn(-c3ccccc3)c2-n2cccc2)CC1` gave KB-V1 cytotox inactive, DT40 TDP1 CPT -16%, TDP1 cell noCPT -8% and KB-3-1 cytotox inactive.
Screening Cc1ccc(Cc2c(C3CCCCC3)nc3ccc(Br)cn23)cc1 returned KB-V1 cytotox inactive, DT40 TDP1 CPT inconclusive, TDP1 cell noCPT 21µM*, HT1080NT lethal inconclusive, HT1080 IDH1KD tx inconclusive and KB-3-1 cytotox inactive.
Screening Cc1ccc(C(C)C)c(OCCCn2c(=O)oc3ccccc32)c1 returned KB-V1 cytotox inactive, DT40 TDP1 CPT inconclusive, TDP1 cell noCPT inconclusive and KB-3-1 cytotox inactive.

Screening data from PubChem BioAssay.
